# Reference: PubChem BioAssay (NCI)
# This is part of a sample that, as a whole, favours compounds with a hit. Of some 83,000 tested, about 20% had one in any assay.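 Cells were grown in 96-well plates and exposed to the test compound at a single concentration for 48 hours; results are reported as percent growth, with values below 10 considered active.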 A number with no mark means an inactive call. Activity calls are given as the source filed them.
# System: ACHN renal
# Assay: NCI-60 one-dose screen, 48 h (100 = growth as untreated, 0 = no growth, -100 = all killed)
# Conditions: 10 µM unless noted
# Method: Growth inhibition of the ACHN human tumor cell line is measured as a screen for anti-cancer activity. Cells are grown in 96 well plates and exposed to the test compound for 48 hours. Compounds are tested at a single concentration, which is 10^-5 M for most compounds. The reported endpoint is percent growth (GI% or GIPRCNT), where numbers from 0 - 100% represent growth inhibition, and numbers from -100% - 0 represent cell death. For example, a value of 40 represents 60% growth inhibition. A value of 0 means no net growth occurred over the course of the experiment. A value of -40 indicates 40% of cells at the beginning of the experiment died by the end of the experiment. A value of -100 means all cells are dead at the end of the experiment.
# NCI-60 Human Tumor Cell Lines Screen was performed using the standard one-dose NCI protocol, which is described in more detail at https://dtp.cancer.gov/discovery_development/nci-60/default.htm.
# Compounds with GIPRCNT values below 10 were considered active. Activity score was based on GIPRCNT using the following formula: […]
# Score is 0 for GIPRCNT values of 100 or above, 50 for GIPRCNT values of 0, and 100 for GIPRCNT values of -100.
row,Structure (SMILES),growth
1,O=C(/C=C/c1ccco1)Nc1ncc(Cc2ccc(F)cc2)s1,40.2%
2,CSc1nn2c(-c3cc4cc(Br)ccc4oc3=O)ccnc2c1C#N,105%
3,Cc1oc2ccc(O)c(CN3CCCCCC3)c2c1C(=O)Nc1ccc(C(F)(F)F)cc1,68.5%
4,O=C1NCCN1/N=C/c1c(Cl)n(Cc2ccc(Cl)cc2)c2ccccc12,94.4%
5,Nc1ccc(Cl)c2c(=O)c3ccccc3[nH]c12,80.8%
6,CNC(=O)c1cc(Oc2ccc3nc(NC(=O)NC(C)C)sc3c2)ccn1,94%
7,C#CC#CC#CC#CC#CC#CC#CC#CC[C@@H]1OC[C@H](COC(=O)O[C@@H](C(=O)O[C@H]2C[C@@]3(O)[C@@H](OC(=O)c4ccccc4)[C@@H]4[C@]5(OC(C)=O)CO[C@@H]5C[C@H](O)[C@@]4(C)C(=O)[C@H](OC(C)=O)C(=C2C)C3(C)C)[C@@H](NC(=O)c2ccccc2)c2ccccc2)O1,79.3%
8,COc1cc(OC)cc(C(=O)Nc2cnc(Nc3ccc(N4CCOCC4)nc3)nc2Oc2ccc(C(F)(F)F)cc2)c1,66.4%
9,Cc1ccc(-c2nc(C#N)c(S(=O)(=O)n3nc(C)cc3N)o2)cc1,-37.8% (active)
10,CC1=C(C(=O)OCc2ccccc2)C(c2ccc3c(c2)OCO3)n2c(nc3ccccc32)N1 (stereo not given),38.4%
11,O=C1N/C(=N/N=C(c2ccccc2)c2ccccc2)S/C1=C\c1ccc(Br)cc1,97.7%
12,C=CCNc1nc(O)c(/C=C2\C=Nc3ncccc32)s1,-1.22% (active)
13,COc1cc(-c2c(-c3ccccc3)c[nH]c2C(=O)NCCCO)c(OC)c2c1OCO2,98.9%
14,Cc1ccc(NC(=O)c2ccc(Nc3ncnc4c3cnn4-c3cccc(F)c3)cc2)cc1,98.4%
15,Cc1ccc(Nc2cc(N)nc(N)n2)cc1,102%
16,CCN(CC)CCOc1ccc(/C(=C(\C)Cc2ccc(OC)cc2)c2ccc(O)cc2)cc1,18.9%
17,Cc1cccc(CN(Nc2ccccc2)c2ccccc2)n1,102%
18,CC1=C([Se]CC(OC(=O)[C@@H](CO)NC(=O)OC(C)(C)C)C(=O)NCCCCCC(=O)OCc2ccccc2)C(=O)c2ccccc2C1=O (stereo not given in full),-83.3% (active)
19,C=CC(=O)NCc1cccc(Nc2ncc(Br)c(NCCCNC(=O)C3CCC3)n2)c1,7.42% (active)
20,CNC(=O)c1cc(Oc2cccc3nc(NC(=O)Nc4ccc(F)cc4F)ccc23)ccn1,33.6%

row,Structure (SMILES),growth
1,C=CN(C(=O)N1CCN(c2cc3c(cc2F)c(=O)c(C(=O)O)cn3C2CC2)CC1)c1nc(-c2ccc(C)cc2)cs1,27.7%
2,O=C(Cn1cc(CSc2nc3ccccc3o2)nn1)Nc1ccc([N+](=O)[O-])cc1,95.2%
3,CN1CC(c2ccccc2)C(C(=O)c2ccc(Br)cc2)C12C(=O)Nc1ccccc12 (stereo not given),100%
4,C#C[C@]1(O)CC[C@H]2[C@@H]3CC=C4c5sc(-c6ccccc6)nc5CC[C@]4(C)[C@H]3CC[C@@]21C,85.6%
5,C(=N\Nc1nnc2n1N=C(c1ccccc1)CS2)/c1ccc(OCc2ccccc2)cc1,112%
6,Nc1ncc(-c2ccc3ncnc(N4CCc5cc(F)c(Cl)cc54)c3c2)cc1C=O,7.1% (active)
7,CN(C)c1ccc(/C=N/NC(=O)CSc2nc3sc4c(c3c(=O)n2-c2ccccc2)CCCCC4)cc1,24.6%
8,CC(=O)c1c(/C=C/c2ccc(C)cc2)c2ccccc2[nH]c1=O,91%
9,CCOC(=O)CCC(=O)P(=O)(O)O,91.6%
10,O=C(O)/C=C/c1cn(-c2ccccc2)nc1-c1ccc(F)cc1,92%
11,C#CCOc1cccc(-c2ncnc3cc(NC(=O)CCl)ccc23)c1,-99.6% (active)
12,CCOc1ccc(N2C(=O)CCSC2=S)cc1,101%
13,O=C(Nc1ccccc1)Nc1ccccc1CNc1nc(Nc2ccc(OCCN3CCCC3)cc2)ncc1Cl,18.2%
14,Cn1ccnc1C(=O)/C=C/c1ccc(CC(=O)Nc2cc(F)c(F)c(F)c2)cc1,45.9%
15,COc1c(O[C@@H]2OC(CO)[C@H](O)[C@H](O)C2O)cc2oc3cc(O)c(CC=C(C)C)c(O)c3c(=O)c2c1CC=C(C)C (stereo not given in full),96.5%
16,O=C(O)/C=C\C(=O)Nc1ccc2c(c1)Cc1cc(F)ccc1-2,94.2%
17,COc1ccc(Cn2cc(C(=O)N=Nc3c(O)[nH]c4ccc(Br)cc34)nn2)cc1,110%
18,CCOC(=O)CC1CSC(N/N=C(/C)c2cccc(C(F)(F)F)c2)=N1 (stereo not given),106%
19,OC1CSSC1Cn1cnc2c(Nc3ccc(F)c(Cl)c3)ncnc21 (stereo not given),98.1%
20,O=C(/C=C/c1cccc([N+](=O)[O-])c1)c1ccc(Nc2nc(Nc3ccc(F)cc3)nc(Nc3ccc(Cl)cc3)n2)cc1,92%
